Reference: PubChem BioAssay (NCI)
This is part of a sample that, as a whole, favours compounds with a hit. Of some 83,000 tested, about 20% had one in any assay.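 In brief: 96-well plates, 48 h treatment, single concentration, percent growth endpoint.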 Active and inactive are the calls of the source. Rule for the calls: active = growth percent below 10; inactive = the rest.

system: HL-60(TB) leukemia; test: NCI-60 one-dose screen, 48 h (100 = growth as untreated, 0 = no growth, -100 = all killed); conditions: 10 µM unless noted

| SMILES | growth |
| --- | --- |
| COC(=O)c1ccc2[nH]c(O)c(C(=Nc3ccc(N(C)C(=O)CN4CCN(C)CC4)cc3)c3ccc(CCO)cc3)c2c1 | 7.24% (active) |
| COc1cc(NCCC2CCCCN2)c2ncccc2c1OC (stereo unspecified) | 0.805% (active) |
| COc1ccc(-c2c(-c3cc(OC)c(OC)c(OC)c3)noc2N)cc1 | 12.5% (inactive) |
| COC(=O)c1cc2oc(/C=N\NC(=O)c3cc4oc(C)c(C)c4[nH]3)cc2[nH]1 | 103% (inactive) |
| O=c1[nH]c(CN2CCN(c3ccccc3F)CC2)nc2sc3c(c12)CCC3 | 116% (inactive) |
| COc1ccc2c(c1)C(=O)CC(c1ccccc1OC)O2 (stereo unspecified) | 88.2% (inactive) |
| CC1(O)CCC2CC3OC3(C)CCC3OC3(C)C(O)CC1C2(C)C (stereo unspecified) | 137% (inactive) |
| Nc1ccc2cc(Br)c3ccccc3c2c1 | 45.6% (inactive) |
| COc1ccc(-c2cc(-c3cc(OC)ccc3O)[nH]c(=O)c2C#N)cc1 | 16.9% (inactive) |
| C=C1CC[C@@H](C(=O)OC)Cc2nc(C)ccc21 | 100% (inactive) |
| COCCn1cc(-c2nc(-c3cc4cccnc4n3C)cs2)c2ccccc21 | 42.2% (inactive) |
| COc1ccc(C(=O)c2sc3nc(C)cc(C)c3c2N)cc1OC | 97.3% (inactive) |
| NC(=O)c1cc(Cl)ccc1NC(=O)COc1ccccc1 | -0.779% (active) |
| COc1ccc(-c2csc(C3=C(O)CN(C(C)C)C3=N)n2)cc1OC | 76.4% (inactive) |
| Fc1cc2[nH]ncc2c2c3c(c(-c4cn[nH]c4)nc12)CCCC3 | -13.2% (active) |
| O=C(O)CSCc1nnc2n(Cc3ccccc3)c(=O)c3c4c(sc3n12)CCCC4 | 94.9% (inactive) |
